Laboratory results: PubChem BioAssay AID651918 (Vanderbilt Specialized Chemistry Center, 2012)
Active and inactive are the calls of the source. The rule behind the calls is not given here.

Target: Histone deacetylase 1 (Homo sapiens) (UniProt Q13547)
Experiment: HDAC1 enzyme inhibition, profiling panel, selectivity assay for E-cadherin restoration project, biochemical, HDAC isoform panel (AID 651918)

Chain of Histone deacetylase 1 (Homo sapiens) (Q13547 whole entry, looked up, canonical isoform): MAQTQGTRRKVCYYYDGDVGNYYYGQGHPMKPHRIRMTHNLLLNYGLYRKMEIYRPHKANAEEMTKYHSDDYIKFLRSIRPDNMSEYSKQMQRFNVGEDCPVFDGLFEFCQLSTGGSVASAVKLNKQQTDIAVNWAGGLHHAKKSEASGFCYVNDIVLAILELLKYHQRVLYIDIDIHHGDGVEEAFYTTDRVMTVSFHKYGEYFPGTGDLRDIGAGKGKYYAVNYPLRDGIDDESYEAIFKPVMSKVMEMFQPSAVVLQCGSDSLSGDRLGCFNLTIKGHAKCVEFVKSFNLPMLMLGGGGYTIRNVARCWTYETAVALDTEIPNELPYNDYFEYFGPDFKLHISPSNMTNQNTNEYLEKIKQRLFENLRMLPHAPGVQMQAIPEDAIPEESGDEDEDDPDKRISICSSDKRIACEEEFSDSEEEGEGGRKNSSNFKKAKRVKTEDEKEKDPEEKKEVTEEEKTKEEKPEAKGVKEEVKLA

O=C(NCCCNC(=O)c1ccc[nH]c1=O)c1cc(-c2ccccc2)on1
outcome: inactive
